From ChEMBL document CHEMBL1201862, “PubChem BioAssay data set” (2004)
Hit rate of the full screen: of about 400,000 compounds, about 2,100 (0.53%) were called active. Another 14% or so got no clear call; they are omitted. How the calls were made is not given here. The sample as a whole holds a higher share of actives than the screen did.

biological target: Ataxin-2 (Homo sapiens) (UniProt Q99700); test: qHTS for Inhibitors of ATXN expression.; type: functional
Sequence (Q99700 whole entry): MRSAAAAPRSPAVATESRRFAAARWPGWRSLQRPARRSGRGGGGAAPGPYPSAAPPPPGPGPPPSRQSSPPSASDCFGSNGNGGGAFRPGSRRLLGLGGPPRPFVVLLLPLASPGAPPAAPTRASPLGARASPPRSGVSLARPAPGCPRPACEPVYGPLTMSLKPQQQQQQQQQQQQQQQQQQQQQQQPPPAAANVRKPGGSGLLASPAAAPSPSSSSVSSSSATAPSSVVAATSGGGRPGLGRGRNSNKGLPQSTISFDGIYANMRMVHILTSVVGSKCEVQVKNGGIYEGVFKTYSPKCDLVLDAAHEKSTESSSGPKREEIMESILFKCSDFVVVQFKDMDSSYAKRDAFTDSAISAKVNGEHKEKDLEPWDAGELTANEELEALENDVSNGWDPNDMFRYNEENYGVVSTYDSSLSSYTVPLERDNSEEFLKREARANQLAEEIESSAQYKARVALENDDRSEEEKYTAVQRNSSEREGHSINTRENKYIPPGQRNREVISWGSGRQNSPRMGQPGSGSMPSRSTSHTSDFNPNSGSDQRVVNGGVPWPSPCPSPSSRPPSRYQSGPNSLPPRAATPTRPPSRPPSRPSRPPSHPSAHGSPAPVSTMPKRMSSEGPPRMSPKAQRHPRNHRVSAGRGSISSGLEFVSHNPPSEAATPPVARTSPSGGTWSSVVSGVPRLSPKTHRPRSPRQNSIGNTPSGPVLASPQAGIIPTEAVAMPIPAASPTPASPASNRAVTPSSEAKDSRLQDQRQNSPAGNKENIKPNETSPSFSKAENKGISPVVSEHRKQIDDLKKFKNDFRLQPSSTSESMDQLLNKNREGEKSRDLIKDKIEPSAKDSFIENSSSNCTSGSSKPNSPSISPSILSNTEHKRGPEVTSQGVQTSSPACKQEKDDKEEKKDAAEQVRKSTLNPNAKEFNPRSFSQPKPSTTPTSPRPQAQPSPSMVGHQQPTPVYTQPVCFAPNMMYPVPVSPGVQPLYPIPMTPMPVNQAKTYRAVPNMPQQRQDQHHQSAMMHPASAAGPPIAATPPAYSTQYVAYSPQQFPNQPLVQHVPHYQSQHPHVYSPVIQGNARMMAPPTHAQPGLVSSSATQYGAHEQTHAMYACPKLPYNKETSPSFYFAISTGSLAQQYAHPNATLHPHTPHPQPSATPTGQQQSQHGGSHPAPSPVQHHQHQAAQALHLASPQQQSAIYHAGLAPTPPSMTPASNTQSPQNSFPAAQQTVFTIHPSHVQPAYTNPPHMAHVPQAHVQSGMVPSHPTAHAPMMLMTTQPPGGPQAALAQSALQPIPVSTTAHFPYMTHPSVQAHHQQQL

Compound	Potency
CCCN1C(=O)/C(=C/c2c(N3CCNC(=O)C3CC(=O)OCC)nc3c(C)cccn3c2=O)SC1=S (stereo not drawn)	inactive
CN1/C(=C\C(=O)c2cccnc2)C(C)(C)c2ccccc21	inactive
Cc1ccc(S(=O)(=O)NCCC(=O)Oc2ccc3ccc(=O)oc3c2)cc1	inactive
C=CC[C@H](CC(=O)N(CCO)Cc1ccccc1)C(=O)N[C@H](COC(=O)[C@@H](CC=C)CC(=O)OC(C)(C)C)c1ccccc1	35.5 µM (active)
COC(=O)[C@]12CCCCC=C1N(Cc1ccc(Cl)cc1Cl)C(=O)[C@H](CC(=O)N1CCN(C(=O)C3CC3)CC1)C2	35.5 µM (active)
COc1ccc(CCNC(=O)CCCn2c(=O)c3ccccc3n(Cc3cccc(Cl)c3)c2=O)cc1OC	39.8 µM (active)
OCCNc1nc(-c2ccccc2)c2cc(Cl)ccc2n1	inactive
O=C1c2cccc3c([N+](=O)[O-])ccc(c23)C(=O)N1Cc1cccnc1	inactive
Cc1cs/c(=N\c2cccnc2)n1Cc1ccco1	inactive
CCCCN(C(=O)NC(=O)C1=C(N2CCOCC2)/C(=C/c2ccccc2)CC1)S(C)(=O)=O	inactive
O=c1c2ccccc2c(-c2ccc(F)cc2)nn1-c1ccc(C(F)(F)F)cc1	inactive
CC(C)OCCCn1c(NN)nc2ccccc2c1=O	inactive
O=C(N/N=C/c1sc(N2CCOCC2)nc1-c1ccccc1)c1ccc(O)cc1	inactive
O=C1c2cccc3c(O)ccc(c23)C(=O)N1Cc1ccccc1	inactive
O=S(=O)(CCN1CCN(c2ccccn2)CC1)c1ccc(F)cc1	inactive
Cc1nc2ccccc2n1/N=C/c1ccc([N+](=O)[O-])s1	23.8 µM (active)
CN1CCN(c2ccc(Cl)cc2NC(=O)/C=C/c2ccc(F)cc2)CC1	inactive
CCCS(=O)(=O)c1nnnn1-c1cccc(OC)c1	35.5 µM (active)
Cc1ccc(OCCCCN2CCCCC2)cc1	inactive
Cc1ccc2[nH]c(/C(C#N)=C/c3ccc(-c4ccccc4C(=O)O)o3)nc2c1	inactive
COc1ccc(CNc2nc3ccccc3n2C(C)C)c(O)c1	inactive
C[C@H]1CCC[C@]2(C)C[C@H]3OC(=O)C(CN4CCCCCC4)[C@H]3C=C12 (stereo partly drawn)	39.8 µM (active)

Compound	Potency
Cc1ccc(CNC(=O)CN(C)S(=O)(=O)c2ccc(F)cc2)cc1	inactive
Cc1ccc(S(=O)(=O)c2cc3c(=O)n4ccccc4nc3n(Cc3ccco3)c2=N)cc1	inactive
CCOC(=O)c1cc2c(=O)n3ccccc3nc2n(Cc2ccco2)/c1=N\C(=O)c1cccc(Br)c1	inactive
COc1cc(/C=C/C(=O)O)ccc1OS(=O)(=O)c1cc(C)ccc1C	inactive
Cc1ccc(S(=O)(=O)c2cc3ccccc3nc2N)cc1	inactive
CC(=O)NS(=O)(=O)c1ccc(N2C(=O)CC(Sc3nccc(C)n3)C2=O)cc1 (stereo not drawn)	inactive
O=C(Nc1ccc([N+](=O)[O-])cc1)Nc1ccc(OC(F)F)c(Cl)c1	35.5 µM (active)
COc1cccc(-c2c(C#N)c(O)nc3c2-c2ccc(OC)cc2CC3)c1	inactive
O=S(=O)(Nc1ccc(C(O)(C(F)(F)F)C(F)(F)F)cc1)c1cccc2ccccc12	44.7 µM (active)
CCCCn1c(=N)n(CC(=O)c2ccc(Br)s2)c2ccccc21	39.8 µM (active)
COc1ccc2nc(N3CCCC3)c(C#N)cc2c1	inactive
CN(C(=O)COC(=O)/C=C/c1ccc2ccccc2n1)C1CCS(=O)(=O)C1 (stereo not drawn)	inactive
O=C1[C@H](Cc2ccccc2)NCC=CC[C@@H](c2ccc(Cl)cc2)N1Cc1ccccc1	35.5 µM (active)
COC(=O)C1=C(C)N(Cc2ccccc2)C(NCc2cccc(C(F)(F)F)c2)=N[C@H]1c1cccc(F)c1	17.8 µM (active)
O=C1c2ccccc2-c2onc3c(N4CCN(CCO)CC4)cc(N4CCN(C(=O)c5ccco5)CC4)c1c23	39.8 µM (active)
COc1ccc(C2C=C(c3ccc(F)cc3)Nc3nc(-c4ccc(Cl)cc4)nn32)cc1 (stereo not drawn)	inactive
CCn1cc(C2C3=C(O)CCCC3=NC(C)=C2C(=O)Nc2ccc(Br)cn2)c(C)n1 (stereo not drawn)	inactive
Cc1cccc2c3c([nH]c12)C(=O)CC(C)(C)S3	inactive
COc1ccc(-c2c(C)c3ccc(O)c(CN4CCCC4)c3oc2=O)cc1OC	inactive
COc1ccccc1OCc1ccc(C(=O)Nc2ccccc2)cc1	inactive
Cc1ccccc1N=C(S)NNC(=O)c1cccc(Br)c1	inactive
C[C@]12c3[nH]c4ccc(Cl)cc4c3CCN1C(=O)[C@@H](CC(=O)NCc1cccc(C(F)(F)F)c1)C[C@@H]2C(=O)N1CCOCC1	20 µM (active)

Compound	Potency
O=C(N/N=C/c1cccnc1)c1ccccc1OCc1ccc(Br)cc1	inactive
O=C(C1CCN(S(=O)(=O)c2c(Cl)cccc2Cl)CC1)N1CCCCCCC1	inactive
COCCNC(=O)/C(C#N)=C1\N=C(NC(=O)c2ccco2)c2ccccc21	inactive
CC1C(=O)N(Cc2cn(CCC3OCCO3)nn2)CCS(=O)(=O)N1Cc1ccc(-c2ccc(Cl)c(Cl)c2)cc1 (stereo not drawn)	31.6 µM (active)
COc1ccc(-c2n[nH]c(S)n2)cc1OC	inactive
CCc1cc2c(C)cc(=O)oc2cc1OC(=O)C1CCCN1C(=O)OC(C)(C)C (stereo not drawn)	inactive
CCN(Cc1ccc(NC(C)=O)cc1)CC1CCCN(CCc2cccc(F)c2)C1 (stereo not drawn)	inactive
CC(C)(C)NCC(O)CON=C1c2ccccc2-c2ccccc21 (stereo not drawn)	inactive
Cc1cc(=O)oc2cc(O[C@@H]3O[C@H](CO)[C@H](O)[C@H](O)[C@H]3O)ccc12	inactive
COCOCCn1cc(CN2CCS(=O)(=O)N(Cc3ccc(-c4ccc(Cl)c(Cl)c4)cc3)C(C)C2=O)nn1 (stereo not drawn)	22.4 µM (active)
O=C1/C(=C/c2ccccc2Cl)SC(=S)N1CCCC(=O)N(CCO)c1ccccc1	31.6 µM (active)
Cc1ccc(Cn2ncc(Cl)c(Cl)c2=O)cc1	39.8 µM (active)
CCCCCn1c(N)c(C#N)c2nc3ccccc3nc21	inactive
Cc1cc(C)c2oc(C(=O)N3CCN(C)CC3)cc(=O)c2c1	inactive
C=CCn1c(C)c(C(C)=O)cc(NC(=O)c2ccccc2)c1=O	inactive
Cc1ccc2nc(NCCC(=O)O)nc(-c3ccccc3)c2c1	inactive
O=C(CCc1ccccc1)NCC1(c2ccccc2)CCCC1	inactive
CC1=NN(c2ccccc2)C(=O)/C1=C/C=C/c1ccc(N(C)C)cc1	17.8 µM (active)
Cc1nc(CS(=O)(=O)c2ccccn2)sc1C(=O)NNC(=O)c1ccc(Cl)cc1	inactive
O=C(Nc1cccc2c1C(=O)NC2=O)c1ccccc1[N+](=O)[O-]	inactive
COc1ccc(/C=N/Nc2ncnc3sc(C)c(C)c23)cc1	inactive
Cn1cc(CN2CCC(n3nccc3NC(=O)c3ccc4c(c3)OCO4)CC2)cn1	inactive

Compound	Potency
CC(C)Cn1c(N)c(C(=O)COC(=O)c2cccnc2Cl)c(=O)n(C)c1=O	inactive
COc1cccc(C(=O)Oc2ccc3ccc(=O)oc3c2)c1	inactive
CCOCCCn1c(=N)c(C(N)=S)cc2c(=O)n3cccc(C)c3nc21	inactive
CC12CC3(C)CC(C)(C1)CC(C(=O)NCc1ccccn1)(C2)C3	inactive
CCOc1ccc(NC(=O)c2cc3ccccc3cc2O)cc1	inactive
Cc1cccn2c(=O)c3cc(C(=O)NC4CCCC4)c(=N)n(CC4CCCO4)c3nc12 (stereo not drawn)	inactive
N#C/C(=N\Nc1ccc(Cl)c(Cl)c1)C(=O)C1CC1	25.1 µM (active)
COc1ccc(-c2c(C)c3ccc(O)c(CN4CCCCC4C)c3oc2=O)cc1OC (stereo not drawn)	inactive
CCOC(=O)c1c(NC(=O)c2ccccc2Cl)sc2c1CCc1ccccc1-2	inactive
Cc1ccc(NNC2=C3N=NN=C3C=CC2=O)cc1	44.7 µM (active)
C=CCNC(=O)C1CC(=O)N(c2ccc(OCC(=O)N3CCCC3)cc2)C1 (stereo not drawn)	inactive
O=C(C=Cc1ccccc1F)c1ccccc1	31.6 µM (active)
O=C(Nc1ccccc1)Nc1ccccc1C(=O)NCCCN1CCOCC1	inactive
CC(C)(C)c1ccc(C(=O)N2CCC(=O)N(C(COCc3ccccc3)Cc3ccccc3)CC2)cc1 (stereo not drawn)	28.2 µM (active)
Clc1ccc(C2=CC(c3ccco3)n3ncnc3N2)cc1 (stereo not drawn)	inactive
Cc1cccc(N2CC(C(=O)Nc3ccc(S(=O)(=O)Nc4nccs4)cc3)CC2=O)c1C (stereo not drawn)	inactive
COc1ccc(CN(C(=O)c2snc(C(N)=O)c2N)C(C)C(=O)NCc2ccc(F)cc2)cc1 (stereo not drawn)	inactive
Cc1cccc(NC(=O)c2[nH]cnc2C(=O)N[C@@H](Cc2ccccc2)C(=O)OC(C)(C)C)c1	39.8 µM (active)
CCCc1c(-c2ccc(O)cc2)nn(-c2ccc(O)cc2)c1-c1ccc(O)cc1	25.1 µM (active)
Cc1nn(C(=O)CCCC(=O)NCc2ccccc2)c2ccccc12	inactive
CC(=O)Nc1ccc(NC(=O)/C=C/c2ccc3c(c2)OCO3)cc1	inactive
CCCC(=O)NCn1nnc(-c2ccc(Cl)cc2)n1	inactive

Compound	Potency
Nc1c(C(=O)NCc2ccc(Cl)cc2)sc2nc(-c3ccc(F)cc3)ccc12	inactive
COCCN(C(=O)CCl)C(C(=O)NC1CCCCC1)c1ccccc1C (stereo not drawn)	25.1 µM (active)
Cc1c(Cl)cccc1NC(=O)CNC(=O)CCS(=O)(=O)c1ccc(F)cc1	inactive
CCCCOc1ccc(Br)cc1/C(C)=N/NC1=NCCN1	22.4 µM (active)
C=CCn1c2ccccc2c2nnc(SCCCn3c(=O)[nH]c4ccccc43)nc21	39.8 µM (active)
COC(=O)c1c(C)oc2ccc(N(C(=O)Oc3ccccc3)S(=O)(=O)c3ccc(Cl)c([N+](=O)[O-])c3)cc12	35.5 µM (active)
O=C(N/N=C/c1sc2ccccc2c1O)c1cccc2ccccc12	inactive
O=c1[nH]c(=O)c2nc(-c3ccc(Cl)cc3)cnc2[nH]1	inactive
Cc1nnsc1C(=O)NNc1ccc(Cl)cc1	inactive
CCN(CC)c1ccc(/C=C(\C#N)C(=O)NCc2ccccc2)cc1	inactive
Cn1cccc1C1C=C(c2ccc(C(C)(C)C)cc2)Nc2ncnn21 (stereo not drawn)	inactive
C=CCc1cccc(/C=N/NC(=O)C(=O)Nc2ccc(C)cc2)c1O	inactive
O=C(CCCCCn1c(=S)[nH]c2ccc(N3CCOCC3)cc2c1=O)NCc1ccc(Cl)cc1	inactive
O=C(Nc1ccccc1Cl)C1C(c2ccccc2)C1(Cl)Cl (stereo not drawn)	inactive
CN(C)CCCN(C(=O)c1ccco1)c1nc2ccc(Cl)cc2s1	39.8 µM (active)
O=c1c2ccccc2n(CC(O)CN2CCCCC2)c2ccccc12 (stereo not drawn)	inactive
O=C(NC1CC1)c1cccc(S(=O)(=O)N2CCOCC2)c1	inactive
NC(=O)c1nsc(C(=O)N(c2ccccc2)C(C(=O)NCC2CCCO2)c2ccc3ncccc3c2)c1N (stereo not drawn)	inactive
CC1C(=O)C(C)C(c2cc(Cl)ccc2O)NC1c1cc(Cl)ccc1O (stereo not drawn)	39.8 µM (active)
CCCN(CCC)c1ccc(/C=C/c2ccc3cc(OCC)ccc3n2)cc1	inactive
